From PubChem BioAssay (Tox21)
Values joined by “and” are separate entries in the source; they are usually repeats but may differ in a detail not shown here. Equal entries are not always repeated. Inconclusive results are not listed. Where a call stands in place of a potency, no number is given. Some structures have more than one record in an assay (separate samples or runs), and their calls can disagree. Active and inactive are the calls of the source. Calls come from the whole dose curve; as a rule, active = well fitted activation curve with a large enough effect in the repeat runs; inconclusive = weak or mixed curves; inactive = flat fitted curve, though single readings scatter.

assay: A CellTox Green Cytotoxicity Assay to monitor cytotoxicity in HepG2 cells - 16 hour (AID 1224876); settings: CellTox Green fluorescence; series mostly up to 76.8 µM; note: nearly all actives have a fitted effect of over 45% in size
From the text: National Center for Advancing Translational Sciences [NCATS]
NIH Chemical Genomics Center [NCGC]
U.S. Environmental Protection Agency [EPA]
National Institutes of Environmental Health Sciences [NIEHS]
National Toxicology Program [NTP]
Cell-based models are critical for drug discovery. Determining the natural cytotoxic effects resulting from test compounds is an essential research activity. A CellTox Green Cytotoxicity Assay to monitor cytotoxicity in real time of continues cell culture during 40 hours of the compound treatment was used to screen Tox21 10K library compounds in HepG2 cells. CellTox Green Cytotoxicity Assay is a nonlytic, homogeneous, biofluorescent method to measure cytotoxicity in cell culture after experimental manipulation. The assay system uses a proprietary asymmetric cyanine dye that is excluded from viable cells but preferentially stains the dead cell's DNA. […] Viable cells produce no appreciable increases in fluorescence. Therefore, the fluorescence signal produced by the binding interaction with dead cell DNA is proportional to cytotoxicity.
The mixture of HepG2 cell suspension and reagents were dispensed at 600cells/6 ul/well in 1536-well tissue culture treated black solid bottom plates using a Multidrop dispenser. After the assay plates were incubated at a 37 C/5% CO2 incubator for 5 hours, 23 nL of compounds dissolved in DMSO, positive and negative controls was transferred to the assay plate by a pintool work station. The plates were incubated at 37 C for 40 hours. The fluorescence intensity were measured at 0h, 8h, 16h, 24h, 32h and 40h time points using ViewLux plate reader during compound treatment.
Potency is the fitted concentration of half-maximal effect.

Compound	Potency
CC(C)(C)C(O)(CCc1ccc(Cl)cc1)Cn1cncn1 (stereo not given)	inactive
c1cc2c3c(cccc3c1)CC2	inactive
Cc1ccc(N)cc1Cl	inactive
CN(C)[C@@H]1C(=O)C(C(N)=O)=C(O)[C@@]2(O)C(=O)C3=C(O)c4c(O)cccc4[C@@](C)(O)[C@H]3C[C@@H]12	inactive
COP(N)(=O)SC (stereo not given)	inactive
CN(N=O)c1ccccc1	inactive
Cc1ccc(N)cc1N	inactive
COCCl	inactive
Oc1ccccc1Cl	inactive
CC1OC(C)OC(C)O1 (stereo not given)	inactive
CCCN(CCC)N=O	inactive
Nc1c(Cl)c(Cl)nc(C(=O)O)c1Cl	inactive
CC(C#N)CCC#N (stereo not given)	inactive
CCC(C)(CC)c1cc(NC(=O)c2c(OC)cccc2OC)on1	inactive
CCC[CH2][Sn]([Cl])([Cl])[Cl]	inactive
O=NN1CCCCCCC1	inactive
c1ccc(OP(Oc2ccccc2)Oc2ccccc2)cc1	inactive
O=S(=O)(c1ccc(Cl)cc1)c1cc(Cl)c(Cl)cc1Cl	inactive
CCCCCCCCCCCC#N	inactive and 45.2 µM (active)
CCCCCOC(=O)c1ccccc1C(=O)OCCCCC	inactive

Compound	Potency
CC(=O)C=C(C)C	inactive
CCCCCCCCCl	inactive
CN(C)CCO	inactive
CON(C)C(=O)Nc1ccc(Cl)c(Cl)c1	inactive
CC(NC(C)(C)C)C(=O)c1cccc(Cl)c1 (stereo not given)	inactive
[N-]=[N+]=[N-]	inactive
O=[N+]([O-])c1ccccc1	inactive
c1ccc2c(c1)oc1ccccc12	inactive
COc1ccc2c3c1O[C@H]1[C@@H](O)C=C[C@H]4[C@@H](C2)N(C)CC[C@@]341	inactive
Nc1ccc(Cc2ccc(N)cc2)cc1	inactive
CC(C)(Cl)Cl	inactive
COC(=O)NC(=S)Nc1ccccc1NC(=S)NC(=O)OC	inactive
CCN(CC)c1ccccc1	inactive
C=CCO	inactive and 24.5 µM (active)
NCCc1ccc(O)cc1	inactive
CCCCOC(=O)c1ccccc1C(=O)OCCCC	inactive
C1CC2OC2CC1C1CO1 (stereo not given)	inactive
C#CCN(C)[C@H](C)Cc1ccccc1	inactive
CN1C(=O)CN=C(c2ccccc2)c2cc(Cl)ccc21	inactive
CN=C=S	inactive
